The target in test [1] is Mitogen-activated protein kinase 9 (Homo sapiens) (UniProt P45984). As to conditions: at 1 µM.
Test [2] has the same target. As to conditions: at 10 µM.
Test [3] addresses Vascular endothelial growth factor receptor 2 (Homo sapiens) (UniProt P35968). As to conditions: at 10 µM.
Test [4] has as its target LIM domain kinase 1 (Homo sapiens) (UniProt P53667). Particulars: at 1 µM.
For test [5] the target is unchanged. As to conditions: at 10 µM.
Test [6] addresses Mitogen-activated protein kinase 8 (Homo sapiens) (UniProt P45983). Particulars: at 1 µM.
For test [7] the target is unchanged. As to conditions: at 10 µM.
The target in test [8] is Mitogen-activated protein kinase 10 (Homo sapiens) (UniProt P53779). Particulars: at 10 µM.
Test [9] addresses Vascular endothelial growth factor receptor 2 (Homo sapiens) (UniProt P35968). As to conditions: at 1 µM.
Test [10] deals with Mitogen-activated protein kinase 10 (Homo sapiens) (UniProt P53779). As to conditions: at 1 µM.

Sequence of Mitogen-activated protein kinase 8 (Homo sapiens) (P45983 whole entry): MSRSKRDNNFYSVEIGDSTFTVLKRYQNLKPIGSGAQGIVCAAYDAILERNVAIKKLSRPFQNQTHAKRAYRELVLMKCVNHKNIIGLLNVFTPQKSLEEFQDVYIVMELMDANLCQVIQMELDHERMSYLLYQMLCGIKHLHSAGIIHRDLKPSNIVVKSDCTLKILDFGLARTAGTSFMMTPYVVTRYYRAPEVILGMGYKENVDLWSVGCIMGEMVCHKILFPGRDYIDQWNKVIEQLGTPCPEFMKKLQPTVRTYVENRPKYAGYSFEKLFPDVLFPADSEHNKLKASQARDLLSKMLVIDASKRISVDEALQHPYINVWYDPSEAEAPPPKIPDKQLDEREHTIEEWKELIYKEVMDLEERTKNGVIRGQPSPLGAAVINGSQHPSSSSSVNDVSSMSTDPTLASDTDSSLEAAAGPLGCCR
Sequence of Mitogen-activated protein kinase 10 (Homo sapiens) (P53779 whole entry): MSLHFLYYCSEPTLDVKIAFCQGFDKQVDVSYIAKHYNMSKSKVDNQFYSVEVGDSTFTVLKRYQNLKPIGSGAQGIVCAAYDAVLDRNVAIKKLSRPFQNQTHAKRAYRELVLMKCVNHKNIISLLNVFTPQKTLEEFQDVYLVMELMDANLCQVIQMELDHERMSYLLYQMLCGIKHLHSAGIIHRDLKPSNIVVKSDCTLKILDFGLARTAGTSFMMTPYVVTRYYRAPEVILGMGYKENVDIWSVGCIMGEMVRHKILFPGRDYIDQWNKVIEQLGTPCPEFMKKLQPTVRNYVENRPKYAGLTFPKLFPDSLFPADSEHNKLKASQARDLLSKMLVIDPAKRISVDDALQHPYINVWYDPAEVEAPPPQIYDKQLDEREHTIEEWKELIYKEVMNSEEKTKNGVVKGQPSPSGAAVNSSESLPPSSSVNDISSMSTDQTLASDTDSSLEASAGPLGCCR
Sequence of Vascular endothelial growth factor receptor 2 (Homo sapiens) (P35968 whole entry, the tested form may be a part): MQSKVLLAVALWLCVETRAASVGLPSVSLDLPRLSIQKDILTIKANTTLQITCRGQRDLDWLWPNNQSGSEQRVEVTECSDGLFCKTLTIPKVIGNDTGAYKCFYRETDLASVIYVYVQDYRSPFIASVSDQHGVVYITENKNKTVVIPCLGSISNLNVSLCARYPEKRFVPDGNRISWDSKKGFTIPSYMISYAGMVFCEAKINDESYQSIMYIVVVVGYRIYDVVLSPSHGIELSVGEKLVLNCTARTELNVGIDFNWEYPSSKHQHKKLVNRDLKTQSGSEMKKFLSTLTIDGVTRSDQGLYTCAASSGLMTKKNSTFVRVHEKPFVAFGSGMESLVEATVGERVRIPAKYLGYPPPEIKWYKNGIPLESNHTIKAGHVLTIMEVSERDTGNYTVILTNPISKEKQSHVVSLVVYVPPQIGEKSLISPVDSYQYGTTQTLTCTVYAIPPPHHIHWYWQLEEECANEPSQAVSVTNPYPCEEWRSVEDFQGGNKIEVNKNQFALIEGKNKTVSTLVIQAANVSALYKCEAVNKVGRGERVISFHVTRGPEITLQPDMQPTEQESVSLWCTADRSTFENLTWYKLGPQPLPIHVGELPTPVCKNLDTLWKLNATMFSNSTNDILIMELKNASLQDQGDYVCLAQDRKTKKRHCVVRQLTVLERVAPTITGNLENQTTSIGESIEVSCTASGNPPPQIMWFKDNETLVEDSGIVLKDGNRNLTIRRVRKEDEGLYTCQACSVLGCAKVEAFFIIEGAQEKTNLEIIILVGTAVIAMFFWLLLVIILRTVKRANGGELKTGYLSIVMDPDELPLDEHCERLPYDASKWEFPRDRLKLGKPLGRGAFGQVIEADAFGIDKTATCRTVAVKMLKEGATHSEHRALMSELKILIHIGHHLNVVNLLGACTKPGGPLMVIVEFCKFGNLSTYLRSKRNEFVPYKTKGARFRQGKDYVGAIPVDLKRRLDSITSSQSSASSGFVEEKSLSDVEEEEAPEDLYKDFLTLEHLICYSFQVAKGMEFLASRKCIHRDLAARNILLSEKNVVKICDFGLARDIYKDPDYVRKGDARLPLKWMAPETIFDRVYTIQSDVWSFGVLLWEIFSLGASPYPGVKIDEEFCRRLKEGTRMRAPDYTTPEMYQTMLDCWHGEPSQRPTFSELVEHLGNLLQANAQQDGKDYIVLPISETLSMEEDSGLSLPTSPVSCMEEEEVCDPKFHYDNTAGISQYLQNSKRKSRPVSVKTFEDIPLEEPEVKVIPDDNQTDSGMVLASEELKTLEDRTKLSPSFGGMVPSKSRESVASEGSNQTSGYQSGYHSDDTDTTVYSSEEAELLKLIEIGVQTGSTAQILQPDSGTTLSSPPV
Sequence of Mitogen-activated protein kinase 9 (Homo sapiens) (P45984 whole entry, looked up): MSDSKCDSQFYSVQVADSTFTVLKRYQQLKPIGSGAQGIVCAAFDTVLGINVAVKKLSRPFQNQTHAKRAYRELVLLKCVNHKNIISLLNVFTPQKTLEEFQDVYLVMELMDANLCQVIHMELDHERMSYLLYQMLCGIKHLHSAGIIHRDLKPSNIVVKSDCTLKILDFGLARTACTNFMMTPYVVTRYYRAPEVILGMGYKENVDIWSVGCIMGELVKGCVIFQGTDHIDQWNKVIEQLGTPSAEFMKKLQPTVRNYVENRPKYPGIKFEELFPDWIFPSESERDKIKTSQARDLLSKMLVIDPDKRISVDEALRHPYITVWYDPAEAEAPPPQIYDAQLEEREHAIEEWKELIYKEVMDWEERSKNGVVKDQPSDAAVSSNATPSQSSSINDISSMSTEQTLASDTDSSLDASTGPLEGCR
Sequence of LIM domain kinase 1 (Homo sapiens) (P53667 whole entry, looked up, the tested form may be a part): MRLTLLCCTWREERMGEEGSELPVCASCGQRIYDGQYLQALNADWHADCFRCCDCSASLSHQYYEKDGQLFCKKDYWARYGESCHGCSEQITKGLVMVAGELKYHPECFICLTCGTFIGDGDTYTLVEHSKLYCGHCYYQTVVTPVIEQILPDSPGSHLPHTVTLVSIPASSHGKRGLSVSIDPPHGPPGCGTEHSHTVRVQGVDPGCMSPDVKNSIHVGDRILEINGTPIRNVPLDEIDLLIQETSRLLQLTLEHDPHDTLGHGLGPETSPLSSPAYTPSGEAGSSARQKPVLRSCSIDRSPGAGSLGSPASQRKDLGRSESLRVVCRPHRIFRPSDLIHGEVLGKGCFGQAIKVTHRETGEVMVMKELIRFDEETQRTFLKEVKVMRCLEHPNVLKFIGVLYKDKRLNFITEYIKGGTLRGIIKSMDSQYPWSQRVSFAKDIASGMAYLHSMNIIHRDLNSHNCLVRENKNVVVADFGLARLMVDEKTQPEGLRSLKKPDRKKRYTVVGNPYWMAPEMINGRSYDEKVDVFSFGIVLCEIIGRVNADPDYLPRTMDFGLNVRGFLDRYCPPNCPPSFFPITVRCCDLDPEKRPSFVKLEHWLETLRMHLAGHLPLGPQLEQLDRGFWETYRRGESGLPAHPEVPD

Turning to `CC(C)[C@H](CO)Nc1nc(Nc2cccc(Cl)c2)c2ncn(C(C)C)c2n1`, the residual activity in test [1] came out at 90%; in test [2] it was 97%; in test [3] it was 58%; in [4], 98%; in test [5] it was 90%.
In the case of `c1cc(-c2cnn3cc(-c4ccc(OCCN5CCCCC5)cc4)cnc23)ccn1`, the residual activity in test [6] stood at 117%; in [7] it was 106%; in [8] it was 82%; in test [9], 4%; in test [3], 1%; in test [5], 27%.
Take `COc1cc2ncnc(Nc3ccc(OCc4ccccc4)cc3)c2cc1OC`: the residual activity came out at 102% in test [6]; 101% in [7]; 106% in test [1]; 101% in test [2]; 106% in [10]; 110% in test [8]. The residual activity in test [9] is 60%; in test [3], 11%; in test [4], 110%; in test [5] it was 70%.
For the compound `O=c1[nH]c2ccccc2n1C1CCN(Cc2ccc(-c3nc4cc5[nH]cnc5cc4nc3-c3ccccc3)cc2)CC1`, the residual activity was 110% in test [6]; 86% in [7]; 104% in test [1]; 101% in [2]; 105% in test [10]; 69% in test [8]. Further, the residual activity in [9] amounted to 107%; in [3], 90%; in test [4], 115%; in test [5] it was 97%.
As to `O=C1NC(=O)c2c1c1c3ccccc3n3c1c1c2c2ccccc2n1C1CCC3O1`, the residual activity was determined as 63% in [10], 56% in test [8], 38% in [9] and 18% in test [3].
With `O=[N+]([O-])/C=C/c1ccc2c(c1)OCO2`, the residual activity in test [6] is 120%; in test [7], 102%; in test [1] it was 99%; in [2] it was 103%; in [10] it was 88%; in test [8] it was 92%. For the same compound, the residual activity came out at 101% in test [9], 85% in [3], 114% in [4] and 97% in test [5].
Consider `COc1cc(OC)c(/C=C2\C(=O)Nc3ccccc32)c(OC)c1`, for which the residual activity in test [1] is 89%; in test [2], 88%; in [10], 85%; in [8] it was 103%; in [9], 96%; in test [3] it was 91%. Moreover, the residual activity in test [4] and in test [5] was 83% in each case.
As for `N/C(=N\[N+](=O)[O-])N/N=C\c1ccc(-c2cccc([N+](=O)[O-])c2)o1`, the residual activity is 100% in test [1]; 98% in test [2]; 95% in [10]; 79% in [8]; 92% in [9]; 84% in test [3].
Turning to `CCc1nc(-c2ccc(OC)cc2)[nH]c1-c1ccncc1`, the residual activity in [6] came to 104%; in test [7], 106%; in [1], 102%; in [2], 105%; in test [10] it was 126%; in test [8] it was 123%. Further, the residual activity in test [4] amounted to 100%.
Regarding `COc1ccc2c(c1)/C(=C/c1cnc[nH]1)C(=O)N2`, the residual activity in test [1] turned out to be 82%; in [2], 47%; in [10], 80%; in test [8], 27%; in test [9], 47%; in [3], 3%. Also, in [5], the residual activity is 48%.
In the case of `O=C1c2ccccc2-c2nc3nnnn3nc21`, the residual activity in test [6] is 114%; in test [7], 83%; in [1], 109%; in test [2], 83%; in test [10] it was 112%; in test [8], 100%. The figures for the residual activity in [9] and in [3] were 109% and 104%, respectively.
For the compound `COc1ccc2c(c[n+](C)c3c4cc5c(cc4ccc23)OCO5)c1OC`, the residual activity is 100% in test [6]; 64% in test [7]; 81% in test [10]; 63% in [8]; 90% in test [3]; 87% in [5].
Take `O=C1Nc2ccc3ncsc3c2/C1=C/c1c[nH]cn1`: the residual activity in test [6] was 63%; in test [7], 22%; in test [1] it was 71%; in test [2] it was 16%; in test [10], 20%; in test [8], 20%. For the same compound, the residual activity worked out at 2% in test [9], 0% in [3], 55% in [4] and 10% in test [5].
Consider `C[S+]([O-])c1ccc(-c2nc(-c3ccc(F)cc3)c(-c3ccncc3)[nH]2)cc1` (centres undefined), for which the residual activity came out at 111% in [6]; 95% in [7]; 74% in test [1]; 30% in test [2]; 107% in test [9]; 60% in test [3]. Moreover, the residual activity in test [4] was 110%; in test [5] it was 82%.
With `CCn1cnc2c(Nc3cccc(Cl)c3)nc(N[C@@H]3CCCC[C@@H]3N)nc21`, the residual activity in test [10] was determined as 91%; in [8] it was 84%; in [9], 85%; in test [3], 45%; in test [4], 89%; in test [5] it was 63%.
Consider `COC(=O)[C@@]1(O)C[C@H]2O[C@]1(C)n1c3ccccc3c3c4c(c5c6ccccc6n2c5c31)C(=O)NC4`, for which the residual activity in [6] is -12%; in [7], -20%; in test [1], 5%; in test [2] it was -11%; in [10], -3%; in test [8], -1%. Besides, the residual activity in test [9] came to 3%; in [3], 0%; in test [4] it was 6%; in [5] it was 3%.
Turning to `CC(C)(C)c1cc(C=C(C#N)C#N)cc(Br)c1O`, the residual activity in test [6] came to 116%; in test [7] it was 110%; in test [1] it was 103%; in [2], 114%; in test [8], 54%; in [9], 107%. For the same compound, the figures for the residual activity in test [3] and in test [4] were 83% and 111%, respectively.

The record behind these values is ChEMBL document CHEMBL2218924, “A broad activity screen in support of a chemogenomic map for kinase signalling research and drug discovery” (Biochem J, 2013).
